Screens (PubChem)
SKKanGAS inh = S. pyogenes SKKanGAS growth inhibitors in kanamycin, primary screen, streptokinase expression inhibitor project, SKKanGAS strain, BacTiter-Glo luminescence; 6 h; inhibition, % at 7.5 µM; hit rate 1.3% among 300,000; AID 1662, 2009;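 active = mean replicate score, as percent of positive control median, at least 50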;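 note: strain carries kanamycin resistance gene driven by streptokinase promoter and grows in 40 µg/ml kanamycin; loss of luminescence reflects streptokinase promoter inhibition or plain growth inhibition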
tim23-1 inh = growth inhibitors of tim23-1 mutant yeast, primary screen, luminescence, uHTS. S. cerevisiae tim23-1 growth, BacTiter-Glo luminescence, 24 h. inhibition, % at 20 µM. hit rate 1.3% among 330,000. AID 463212, 2010;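 active = growth inhibition of the mutant yeast at or above 50%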;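 note: temperature-sensitive mutant grown at 25 °C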
tim10-1 inh = growth inhibitors of tim10-1 mutant yeast, primary screen, luminescence, uHTS; hit rate 2.2% among 330,000; inhibition, % at 20 µM; S. cerevisiae tim10-1 ts strain growth, BacTiter-Glo, 24 h;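 active = inhibition of at least 40%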;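 note: mutant grown at 25 °C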
PfHsp90 yeast 2 = growth inhibition of PfHsp90-expressing yeast, primary screen, antimalarial PfHsp90 inhibitor project, S. cerevisiae, BacTiter-Glo luminescence, single point, set 2. hit rate 0.32% among 310,000. BacTiter-Glo ATP, 48 h; yeast lacking PDR1 and PDR3 efflux regulators. inhibition, % at 9.4 µM;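 active = every replicate shows inhibition above about 80%, whatever the replicate mean, limit read from the data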
TIM10 inh = growth inhibitors of isogenic TIM10 control yeast, primary screen, counter-screen for tim10-1 yeast inhibitor project, luminescence, uHTS; inhibition, % at 10 µM; hit rate 1.4% among 330,000; S. cerevisiae TIM10 strain growth, BacTiter-Glo luminescence, 24 h;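 active = inhibition of 40% or more at the single tested concentration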;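 note: wild-type TIM10 isogenic control strain grown at permissive 25 °C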
ATG4B inhibitor = ATG4B protease inhibitors, primary screen, biochemical, fluorescence, uHTS. Cysteine protease ATG4B (Homo sapiens), Q9Y4P1. hit rate 0.51% among 340,000. ATG4B cleavage of LC3-PLA2, NBD-HPC fluorescence, 1 h. inhibition, % at 8.33 µM; in the data active = inhibition above about 40%
Target sequence (Q9Y4P1 whole entry, looked up): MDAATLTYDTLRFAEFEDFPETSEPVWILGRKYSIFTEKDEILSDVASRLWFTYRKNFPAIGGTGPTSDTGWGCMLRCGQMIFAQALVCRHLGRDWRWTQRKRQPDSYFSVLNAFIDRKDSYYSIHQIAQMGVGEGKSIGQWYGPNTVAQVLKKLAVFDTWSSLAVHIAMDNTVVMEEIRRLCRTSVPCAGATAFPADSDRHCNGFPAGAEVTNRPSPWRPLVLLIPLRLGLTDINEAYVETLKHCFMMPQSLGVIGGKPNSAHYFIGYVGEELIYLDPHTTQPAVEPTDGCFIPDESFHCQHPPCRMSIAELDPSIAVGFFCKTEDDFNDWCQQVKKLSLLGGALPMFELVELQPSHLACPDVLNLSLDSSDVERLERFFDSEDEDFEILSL
Each line names hits and unclear results; the compound was inactive in the other large screens. Compounds with a hit are over-represented: about 4.7% of the library has one in this group of screens.

CCCCc1nc2cc(C(=O)N3CCC(OCCOC)CC3)ccc2o1	SKKanGAS inh 63.3
CCOC(=O)C1CCCN(C(=O)c2ccc(Cn3c(=S)[nH]c4cc(C(=O)OC)ccc4c3=O)cc2)C1 (stereo not given)	none
Nc1nonc1C(=O)NCCN=Cc1ccccc1O	none
O=C(Nc1ccc(C(=O)NCc2ccc(F)cc2)cc1)C1=CSCCO1	SKKanGAS inh 51
CN1C(=O)/C(=C/c2ccccc2Cl)Sc2ccc(C(=O)NCc3cccnc3)cc21	SKKanGAS inh 71
Cn1c(=O)c(NCCO)c2c3c(cccc31)C(=O)c1ccccc1-2	none
COc1ccc(C(C[N+](=O)[O-])C2(c3ccc(OC)c(OC)c3)C(=O)c3ccccc3C2=O)cc1 (stereo not given)	PfHsp90 yeast 2 105 (no result: tim23-1 inh, tim10-1 inh, TIM10 inh)
COc1ccc(-c2nn(-c3ccccc3)cc2C(=O)N2CCN(S(=O)(=O)c3cccc(F)c3)CC2)cc1	PfHsp90 yeast 2 105
Cc1ccc(C(=O)CNc2cccc([N+](=O)[O-])c2)cc1	none
O=C(Nc1ccc(CN2CCCCC2)cc1)c1c(F)c(F)c(F)c(F)c1F	none
O=C(NC1CCCC1)c1n[nH]c2ccccc12	none
CC1(C)N=C(N)N=C(N)N1c1ccccc1	SKKanGAS inh 104.6
COc1ccc(-c2cc(C(F)(F)F)nc(SCC(=O)N(C)Cc3cnn(C)c3C)n2)cc1OC	none
CCOC(=O)CC(NC(=O)CCS(=O)(=O)c1ccc2c(c1)n(C)c(=O)c(=O)n2C)c1ccc(C)cc1 (stereo not given)	SKKanGAS inh 58.9
Cc1[nH]n(-c2ccccc2)c(=O)c1/C=N/N(c1ccccc1)c1ccccc1	SKKanGAS inh 77.6
CC(=O)Nc1sc(NC(=O)c2ccc([N+](=O)[O-])cc2)nc1-c1cccs1	SKKanGAS inh 55.8
Cc1ccnc(NC(c2ccsc2)c2ccc3ccc(C)nc3c2O)c1 (stereo not given)	SKKanGAS inh 93
CC(C)N1CCN(c2ccc(OC[C@H]3CO[C@](Cn4cncn4)(c4ccc(Cl)cc4Cl)O3)cc2)CC1	PfHsp90 yeast 2 101 (no result: SKKanGAS inh)
COc1cc(/C=C/c2ccc3c(Br)cc(Br)c(O)c3n2)ccc1O	SKKanGAS inh 97 (no result: tim23-1 inh, tim10-1 inh, TIM10 inh)
S=c1[nH]nc(CNc2cccc(Cl)c2)o1	none
O=[N+]([O-])c1ccc(Sc2cccc[n+]2[O-])c2nonc12	SKKanGAS inh 102, PfHsp90 yeast 2 97 (no result: tim23-1 inh, tim10-1 inh, TIM10 inh)
Cc1c(C(=O)Nc2nc3ccccc3[nH]2)oc2ccc(Br)cc12	SKKanGAS inh 79
CCCc1sc(N/N=C/c2ccccn2)nc1-c1ccc(Br)cc1	SKKanGAS inh 67
CCOC(=O)N1CCN(C(=O)c2ccc3c(c2)NC(=O)/C(=C\c2cccc(C)c2)S3)CC1	SKKanGAS inh 92
COc1ccc(C(CC(=O)N2CCCCC2)C(C)C)cc1 (stereo not given)	none
CC(C)Oc1ccc(C(=O)Nc2nnc(C3=COCCO3)o2)cc1	SKKanGAS inh 72.7
Cc1ccc(NC(=S)C2=C(O)c3sccc3N(C)S2(=O)=O)cc1	none
COc1ccc(-c2cc3ncnc(Cl)c3s2)cc1	SKKanGAS inh 54
COc1ccc(-c2nn(-c3ccccc3)cc2C(=O)N2CCN(S(=O)(=O)c3ccccc3[N+](=O)[O-])CC2)cc1	PfHsp90 yeast 2 99 (no result: SKKanGAS inh, tim23-1 inh, tim10-1 inh, TIM10 inh)
COc1cccc(-c2nc(N3CC(C)CC(C)C3)c3ccccc3n2)c1O (stereo not given)	SKKanGAS inh 64.9
CN1CCN(C(=O)CCN2C(=O)/C(=C\c3ccc(Cl)cc3)SC2=S)CC1	none
Cc1c(CCC(=O)O)c(=O)oc2c(C)c3occ(-c4ccc(Cl)cc4)c3cc12	SKKanGAS inh 58.2
Cc1nn(C)c(C(=O)N/N=C/c2cccnc2)c1Cl	none
OCCCn1c(C2CCCN2c2nc(-c3ccc(F)cc3)cs2)nc2cc(Cl)c(Cl)cc21 (stereo not given)	PfHsp90 yeast 2 107
CCN(CC)S(=O)(=O)c1cccc(C(=O)Nc2nc3cc4c(cc3s2)OCCO4)c1	SKKanGAS inh 71
COC(=O)C(Nc1ccccc1Cl)(c1cc(C)c(O)c(C)c1)C(F)(F)F (stereo not given)	SKKanGAS inh 88.4
COc1ccc(OCC(=O)NCC(c2cccs2)N2CCOCC2)cc1 (stereo not given)	none
CCn1c(SCC(=O)Nc2ccc(Cl)cc2)nc2nc3c(cc2c1=O)CCCC3	none
CCn1cc(C(=O)O)c(=O)c2cc(F)c(N3CCN(S(=O)(=O)c4ccc5c(c4)OCCO5)CC3)cc21	SKKanGAS inh 60
Cc1ccc(-n2nc3c(c2NC(=O)c2ccc(Br)o2)CSC3)c(C)c1	none
Cn1cccc1CC(=O)NNC(=S)NC(=O)c1ccc(F)cc1	SKKanGAS inh 65
Cc1ccc(NS(=O)(=O)c2ccc3c(c2)oc(=O)n3C)cc1F	none
COc1ccc(CCC(C)Nc2ccccc2F)cc1 (stereo not given)	none
Cc1ccc(NC2=NCC(Cc3ccc(Br)cc3)S2)cc1 (stereo not given)	SKKanGAS inh 85
Cc1cc(N/N=C/c2cccc(Br)c2)nc2ccccc12	SKKanGAS inh 91
COc1ccccc1C(=O)Nc1ccc2c(c1)OCCO2	none
CCOc1ccc(NC2c3ccccc3C(=O)N2Cc2ccc3c(c2)OCO3)cc1 (stereo not given)	none
COC(=O)c1ccc(NC(=S)N2CCN(Cc3ccccc3Cl)CC2)cc1	none
CC(=O)Nc1ccc(Nc2nc(-c3sc(C)nc3C)cs2)cc1	none
O=C(Nc1nc2c(F)cccc2s1)C1CC1	none
Cc1sc2ncnc(N3CCC(C(=O)Nc4ccc(Cl)c(Cl)c4)CC3)c2c1C	none (no result: SKKanGAS inh)
COc1ccc(CCNC(=O)COC(=O)c2cnccn2)cc1	none
COCCN(C)Cc1nc(C(c2ccccc2)c2ccccc2)no1	none
CSc1nc(SCC(=O)O)c2sc3nc(-c4ccccc4)c4c(c3c2n1)CCC4	SKKanGAS inh 68 (no result: tim23-1 inh, tim10-1 inh, TIM10 inh)
O=c1c2ccccc2nc2c3ccccc3c(Cl)nn12	none (no result: tim23-1 inh, tim10-1 inh, PfHsp90 yeast 2, TIM10 inh, ATG4B inhibitor)
Nc1nc(-c2cccnc2)nc(N2CCCCC2)n1	none
Cc1cc(C)cc(NC(=O)C(OC(=O)c2ccc(NC(=O)CC#N)cc2)c2ccccc2)c1 (stereo not given)	SKKanGAS inh 57 (no result: PfHsp90 yeast 2)
